PubChem BioAssay (NCATS)
Results filed as inconclusive are left out. Entries that show only a call come without a potency. The source made the active and inactive calls. The call rests on the fitted dose curve; in most records, active means well fitted inhibition curve with a large enough effect; inconclusive means small, poorly fitted or top-dose-only effect; inactive means no such curve, though single readings can be large or run the other way.

tested on: Zika virus NS2B-NS3 protease (unlinked complex); assay: Primary screen GU Rhodamine qHTS for Zika virus inhibitors: Unlinked NS2B-NS3 protease assay (AID 1347159); settings: Recombinant ZIKV NS2B-NS3 protease, Rhodamine110 substrate fluorescence; series mostly up to 107 µM; further: nearly all actives have a fitted effect of over 60% in size
Method in brief: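 Compounds, tested up to 114 microM, were incubated for 15 minutes with 25 nM unlinked NS2B-NS3 protease at pH 8.0. Cleavage of 1.5 microM Rhodamine110 substrate was then followed by fluorescence for 15 minutes.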

| SMILES | Potency |
| --- | --- |
| CC(=O)N(C)c1cccc(-c2ccnc3c(C(=O)c4cccs4)cnn23)c1 | inactive |
| CC(=O)NCCc1c[nH]c2ccccc12 | inactive |
| S=C(NC1CCCCC1)N1CCC(c2cnc[nH]2)CC1 | inactive |

tested on: Zika virus NS2B-NS3 protease (linked construct); assay: Primary screen NINDS Rhodamine qHTS for Zika virus inhibitors (AID 1347160); settings: purified NS2B-NS3 protease, Rhodamine110 substrate fluorescence; series mostly up to 57.1 µM; further: nearly all actives have a fitted effect of over 55% in size
Method in brief: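 Percent inhibition, normalized to uninhibited and enzyme-free controls, is fitted to a 4-parameter Hill equation. Fluorescence change comes from a 15-min cleavage of 1.5 microM bis-peptide Rhodamine110 substrate by 25 nM linked NS2B-NS3 at room temperature.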

| SMILES | Potency |
| --- | --- |
| CC(=O)N(C)c1cccc(-c2ccnc3c(C(=O)c4cccs4)cnn23)c1 | inactive |
| CC(=O)NCCc1c[nH]c2ccccc12 | inactive |
| NCCc1c[nH]c2ccc(O)cc12 | inactive |
| NCCc1c[nH]c2ccccc12 | inactive |
| S=C(NC1CCCCC1)N1CCC(c2cnc[nH]2)CC1 | inactive |
